Measurements taken from PubChem BioAssay (NCATS).
“And” between values parts separate entries of the source, which are not always exact repeats. Equal values may be shown once. Records with an inconclusive call do not appear. The source made the active and inactive calls. Unless noted, calls follow the shape of the dose curve; as a rule, active = well fitted curve in the direction sought with a large enough effect; inconclusive = small, poorly fitted or top-dose-only effect, or another doubt; inactive = no such curve, though single readings can be large; an effect the other way counts as inactive or inconclusive.

Columns and labels:
[1] = Cell Viability - Hek293 (AID 427;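 active = compounds whose dose-response curve shows a full or clear partial loss of cell viability, called from curve shape rather than a numeric limit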;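 also: potency is read from the fitted curve at half-maximal effect; cells exposed to compound for 40 hours at 37 °C before reading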); conditions: qHTS
Procedure, shortened: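 qHTS, human embryonic kidney (adenovirus-transformed) cells; 40 hr cpd, 37 °C; CellTiter-Glo ATP luminescence. Norm: DMSO = 0, 100 uM tamoxifen = 100% inhibition. Hill-fit AC50.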

[2] = Cell Viability - SK-N-SH (AID 435; calls by dose curve; also: potency is read from the fitted curve at half-maximal effect); conditions: SK-N-SH neuroblastoma cell viability qHTS
Procedure, shortened: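 qHTS cytotoxicity: CellTiter-Glo ATP luminescence after 40 h compound exposure of human neuroblastoma SK-N-SH cells at 37 °C. AC50 derived by Hill-equation fitting, with DMSO as basal and 100 uM tamoxifen as full inhibition.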

[3] = Cell Viability - N2a (AID 540); conditions: N2a mouse neuroblastoma cell viability; activity change, negative = cytotoxicity: at 92.2 µM (top of the series);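 also: plate controls were DMSO alone for no effect and tamoxifen control for full effect; nearly all actives have a fitted effect of over 45% in size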
Procedure, shortened: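 Mouse neuroblastoma N2a cells, 1500/well, exposed to compounds 40 h at 37 °C in complete medium. Viability measured as cellular ATP by CellTiter-Glo luminescence; AC50 from Hill fits of concentration-response.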

[4] = Cell Viability - SH-SY5Y (AID 544); conditions: SH-SY5Y neuroblastoma cell viability; viability change, negative = cytotoxic: at 92.2 µM (top of the series);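 also: 0% = DMSO alone and -100% = 100 µM tamoxifen; nearly all actives have a fitted effect of over 55% in size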
Procedure, shortened: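 SH-SY5Y human neuroblastoma cells (1500/well) incubated 5 h, then compound-treated 40 h at 37 °C in complete medium. Viability read as intracellular ATP by CellTiter-Glo luminescence after 20 min; AC50 from Hill-equation fits of qHTS concentration-response.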

[5] = Cell Viability - Renal Proximal Tubule (AID 545); conditions: renal proximal tubule cells viability, primary cells of rat origin; activity change, negative = cytotoxicity: at 91.7 µM (top of the series);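 also: 0% = DMSO only and -100% = 100 µM tamoxifen; nearly all actives have a fitted effect of over 40% in size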
Procedure, shortened: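 Viability taken as intracellular ATP (CellTiter-Glo luminescence) after 40 hr, 37 °C compound treatment of primary proximal tubule cells from rat kidney, 1000 cells/well; Hill-equation fits of qHTS concentration-response data gave AC50.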

[6] = Cell Viability - LYMP2-001 (AID 921); conditions: LYMP2-001 lymphoblastoid cell viability; series mostly up to 92.2 µM;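 also: 0% = DMSO only and full inhibition = tetraoctylammonium bromide control wells; nearly all actives have a fitted effect of over 70% in size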
Procedure, shortened: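 Cellular ATP loss read by luciferase luminescence after 24 h compound exposure at 37 C in complete medium. LYMP2-001 lymphoblastoid cells, 2500/well; qHTS concentration-response data fitted with Hill equation for AC50.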

[7] = MultiTox-Fluor Cytotoxicity Assay - LYMP1-002 - Dead Cells (AID 960); conditions: LYMP1-002 lymphoblastoid cells, dead-cell protease fluorescence; series mostly up to 46.1 µM;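 also: cells exposed to compound for 16 h at 37 °C; 0% = DMSO and 100% = tetraoctylammonium bromide; nearly all actives have a fitted effect of over 60% in size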
Procedure, shortened: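 Human lymphoblastoid LYMP1-002 cells, 2500/well, treated 16 h at 37 C; dead-cell protease cleavage of bis-AAF-R110 read by fluorescence (485/520); normalized to DMSO and 15 uM tetraoctylammonium bromide; AC50 from Hill fit.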

[8] = Cell Viability - LYMP2-005 (AID 967); conditions: LYMP2-005 lymphoblastoid cell viability; series mostly up to 92.2 µM;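 also: plate controls were DMSO only for no effect and 92 µM tetraoctylammonium bromide control for full effect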
Procedure, shortened: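 LYMP2-005 human lymphoblastoid cells (2500/well) were treated with compounds for 24 h at 37 C. Intracellular ATP was then measured by CellTiter-Glo luminescence after 30 min at room temperature. AC50 values came from Hill-equation fits of qHTS concentration-response data.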

[9] = Cell Viability - LYMP2-009 (AID 968); conditions: LYMP2-009 lymphoblastoid cell viability; series mostly up to 92.2 µM;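 also: 0% = DMSO alone and the full-kill end = tetraoctylammonium bromide at 92 µM; nearly all actives have a fitted effect of over 55% in size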
[10] = Cell Viability - LYMP2-015 (AID 971); conditions: LYMP2-015 lymphoblastoid cell viability; series mostly up to 92.2 µM;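 also: 0% = DMSO only and full effect = 92 µM tetraoctylammonium bromide; nearly all actives have a fitted effect of over 55% in size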
Procedure, shortened: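 LYMP2-015 human lymphoblastoid cells (2500/well) in complete medium, compound-treated 24 h at 37 C; viability read as cellular ATP by CellTiter-Glo luminescence after 30 min at room temperature. AC50 from Hill-equation fits of qHTS concentration-response data.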

[11] = Cell Viability - LYMP2-017 (AID 972); conditions: LYMP2-017 lymphoblastoid cell viability; series mostly up to 92.2 µM; also: % is scaled to controls: 0 for no effect and ±100 for the full control effect; nearly all actives have a fitted effect of over 55% in size
Procedure, shortened: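 LYMP2-017 human lymphoblastoid cells (2500/well) settled 5 hr at 37 C, then exposed to compound 24 hr at 37 C in complete medium. Viability taken as intracellular ATP by CellTiter-Glo luminescence after 30 min at RT; AC50 from Hill fits.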

[12] = Cell Viability - LYMP2-019 (AID 973); conditions: LYMP2-019 lymphoblastoid cell line viability; series mostly up to 92.2 µM
Procedure, shortened: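 Human lymphoblastoid LYMP2-019 cells (2500/well) preincubated 5 h at 37 C, then treated 24 h at 37 C in complete medium. Viability by CellTiter-Glo ATP luminescence after 30 min at room temperature; AC50 from Hill fits.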

[13] = Cell Viability - LYMP2-010 (AID 981); conditions: LYMP2-010 lymphoblastoid cell viability, qHTS; series mostly up to 92.2 µM
Procedure, shortened: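 Human lymphoblastoid LYMP2-010 cells (2500/well) treated 24 h at 37 C in complete medium; viability read as intracellular ATP by CellTiter-Glo luminescence. AC50 from Hill fits of concentration-response data; tetraoctylammonium bromide positive control.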

[14] = qHTS assay for small molecule agonists of retinoid X receptor alpha signaling (AID 588544; calls by dose curve); conditions: HEK293T RXRa-UAS-bla, beta-lactamase reporter, 18 h; 530 nm emission
[15] = molecular target: Retinoic acid receptor RXR-alpha (Homo sapiens) (UniProt P19793); experiment: as above; conditions: HEK293T RXRa-UAS-bla, beta-lactamase reporter, 18 h; series mostly up to 76.7 µM
[16] = molecular target: Thyroid hormone receptor beta (Homo sapiens) (UniProt P10828); experiment: qHTS assay for small molecule agonists of thyroid hormone receptor beta signaling (AID 588545; calls by dose curve;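 also: 0% = DMSO only and 100% = 10 nM T3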); conditions: TR-UAS-bla GripTite HEK 293, beta-lactamase ratio, agonist mode, 18 h; series mostly up to 76.7 µM
Procedure, shortened: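 Beta-lactamase reporter activity under TR response element control is measured in HEK 293 cells after 18 hrs compound exposure. Signal is ratiometric CCF4 fluorescence, 460/530 nm.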

[17] = qHTS assay for small molecule disruptors of the mitochondrial membrane potential - 1 hr assay (AID 651754; calls by dose curve; also: nearly all actives have a fitted effect of over 35% in size; also: potency is read from the fitted curve at half-maximal effect); conditions: series mostly up to 92.2 µM
Procedure, shortened: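 HepG2 cells, attached overnight, were exposed to compound for 1 hr at 37C, then stained 30 min with a potentiometric dye. Ratio of red aggregate (590nm) to green monomer (535nm) fluorescence reports membrane potential; collapse shifts signal toward green.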

[18] = qHTS assay for small molecule disruptors of the mitochondrial membrane potential - 5 hr assay (AID 651755; calls by dose curve; also: nearly all actives have a fitted effect of over 40% in size; also: potency is read from the fitted curve at half-maximal effect); conditions: JC-1-type ratio dye; series mostly up to 92.2 µM
Procedure, shortened: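 HepG2, 2,000 cells/well, overnight attach; cpd or DMSO 5 hr, 37C/5% CO2; Mito-MPS 30 min 37C; fluor 490/535 + 540/590 nm.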

[19] = qHTS assay for small molecule agonists of the antioxidant response element (ARE) signaling pathway measured by Nrf2-dependant transcriptional activity (AID 720636; active = well fitted curve in the direction sought with a large enough effect in the repeat runs; an effect the other way counts as inactive or inconclusive;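 also: HepG2 cells with an ARE-driven luciferase reporter; % of control where 0% means no effect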); conditions: ARE-luc HepG2, Nrf2 luciferase reporter, 16 h; series mostly up to 92.4 µM
Procedure, shortened: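 In HepG2 cells engineered with an Nrf2-responsive luciferase gene, ARE induction was quantified as luminescence after 16 hr compound treatment at 37 C.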

[20] = molecular target: Nuclear receptor subfamily 1 group I member 2 (Rattus norvegicus) (UniProt Q9R1A7); experiment: qHTS assay for small molecule activators of the rat pregnane X receptor (rPXR) signaling pathway (AID 651751; call rule not given here; also: 0% is about no effect); conditions: rPXR reporter cells, luciferase (One-Glo), 24 h
Nuclear receptor subfamily 1 group I member 2 (Rattus norvegicus), sequence (Q9R1A7 whole entry, looked up): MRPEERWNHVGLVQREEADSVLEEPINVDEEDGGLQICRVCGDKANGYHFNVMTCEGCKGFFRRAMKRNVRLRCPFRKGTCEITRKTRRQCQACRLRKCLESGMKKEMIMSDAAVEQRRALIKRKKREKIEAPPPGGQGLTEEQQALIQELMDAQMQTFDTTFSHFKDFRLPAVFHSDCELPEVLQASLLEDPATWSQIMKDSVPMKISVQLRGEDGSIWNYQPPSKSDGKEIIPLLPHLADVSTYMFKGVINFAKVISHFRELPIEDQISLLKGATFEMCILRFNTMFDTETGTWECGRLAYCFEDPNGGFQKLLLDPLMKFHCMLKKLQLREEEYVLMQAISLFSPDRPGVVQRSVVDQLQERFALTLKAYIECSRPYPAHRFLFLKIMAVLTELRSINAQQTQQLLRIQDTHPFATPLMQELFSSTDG

Thyroid hormone receptor beta (Homo sapiens), sequence (P10828 whole entry, looked up): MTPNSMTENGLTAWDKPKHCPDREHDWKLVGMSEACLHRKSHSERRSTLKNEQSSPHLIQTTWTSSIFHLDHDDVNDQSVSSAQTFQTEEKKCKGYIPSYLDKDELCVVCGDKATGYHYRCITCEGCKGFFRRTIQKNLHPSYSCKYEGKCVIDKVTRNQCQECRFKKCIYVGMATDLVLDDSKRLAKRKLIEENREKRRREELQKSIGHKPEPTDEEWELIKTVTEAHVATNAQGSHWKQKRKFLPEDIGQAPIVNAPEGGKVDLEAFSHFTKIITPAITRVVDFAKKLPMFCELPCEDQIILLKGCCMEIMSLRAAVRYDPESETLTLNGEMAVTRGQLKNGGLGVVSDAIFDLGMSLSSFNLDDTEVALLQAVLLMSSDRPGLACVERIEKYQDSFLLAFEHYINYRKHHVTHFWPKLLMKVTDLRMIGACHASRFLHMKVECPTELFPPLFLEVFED
Retinoic acid receptor RXR-alpha (Homo sapiens), sequence (P19793 whole entry, looked up): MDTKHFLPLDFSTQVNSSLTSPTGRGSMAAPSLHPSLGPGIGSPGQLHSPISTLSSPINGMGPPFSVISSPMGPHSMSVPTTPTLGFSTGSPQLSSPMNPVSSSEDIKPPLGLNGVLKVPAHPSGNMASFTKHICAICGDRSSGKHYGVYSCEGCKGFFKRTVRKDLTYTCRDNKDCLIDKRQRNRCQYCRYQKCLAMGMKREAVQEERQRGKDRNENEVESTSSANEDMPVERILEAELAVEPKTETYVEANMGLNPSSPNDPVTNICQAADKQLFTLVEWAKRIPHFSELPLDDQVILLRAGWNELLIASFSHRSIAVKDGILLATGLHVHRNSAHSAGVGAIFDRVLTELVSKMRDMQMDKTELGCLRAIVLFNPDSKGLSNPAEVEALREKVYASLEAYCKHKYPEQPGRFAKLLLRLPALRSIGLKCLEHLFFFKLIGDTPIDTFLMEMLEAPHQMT

c1c[nH]cn1
1.75%: max response [14]
inactive: Potency [1] > 92 µM | Potency [2] > 92 µM | activity change, negative = cytotoxicity [3] -11.6% | Potency [4] | Potency [5] | Potency [6] | Potency [7] | Potency [8] | Potency [9] | Potency [10] | Potency [11] | Potency [12] | Potency [13] | Potency [15] | Potency [16] | Potency [17] | Potency [18] | Potency [19] | max response [20] -3.01%

NC(=O)c1ccc([N+](=O)[O-])cc1
inactive: Potency [1] > 92 µM | Potency [2] > 92 µM | activity change, negative = cytotoxicity [3] 4.68% | Potency [4] | Potency [5] | Potency [6] | Potency [7] | Potency [8] | Potency [9] | Potency [10] | Potency [11] | Potency [12] | Potency [13] | Potency [15] | Potency [16] | Potency [17] | Potency [18] | Potency [19] | max response [20] -2.18%
-9.87%: max response [14]

CCc1ccc(C(c2ccc(CC)cc2)C(Cl)Cl)cc1
inactive: Potency [1] > 92 µM | Potency [2] > 92 µM | Potency [4] | Potency [5] | Potency [6] | Potency [7] | Potency [8] | Potency [9] | Potency [10] | Potency [11] | Potency [12] | Potency [13] | Potency [16] | Potency [17] | Potency [18] | Potency [19] | max response [20] 1.82%

CCCCNCC
-3.36%: max response [14]
inactive: Potency [1] > 92 µM | Potency [2] > 92 µM | activity change, negative = cytotoxicity [3] -1.46% | Potency [4] | Potency [5] | Potency [6] | Potency [7] | Potency [8] | Potency [9] | Potency [10] | Potency [11] | Potency [12] | Potency [13] | Potency [15] | Potency [17] | Potency [18] | Potency [19] | max response [20] 1.14%

CN(C)c1ccc(Cc2ccc(N(C)C)cc2)cc1
inactive: Potency [1] > 92 µM | Potency [2] > 92 µM | activity change, negative = cytotoxicity [3] -41% | Potency [4] | Potency [5] | Potency [6] | Potency [7] | Potency [8] | Potency [9] | Potency [10] | Potency [11] | Potency [12] | Potency [13] | Potency [16] | Potency [19] | max response [20] 1.5% and 4.81%

Nc1ccc(N=Nc2ccccc2)c(N)c1
inactive: Potency [1] > 92 µM | Potency [2] > 92 µM | Potency [5] | Potency [6] | Potency [7] | Potency [8] | Potency [9] | Potency [10] | Potency [11] | Potency [12] | Potency [13] | Potency [15] | Potency [16]
active: Potency [17] 9.44 µM | Potency [18] 10.6 µM
0.404%: max response [14]
